Laboratory results published in PubChem BioAssay AID485273 (Sanford-Burnham Center for Chemical Genomics, 2010).
Among all 330,000 compounds or so, about 1,500 (0.45%) were called active. No stated cut-off is given here; in the data, active means inhibition above about 45% (passing the limit was not always enough); inconclusive means no clear call, values can overlap the other calls. Shown is part of a subset that was picked to be rich in actives.

biological target: Ubiquitin-conjugating enzyme E2 N (Homo sapiens) (UniProt P61088); experiment: UBC13 polyubiquitin chain formation inhibitors, primary screen, biochemical, TR-FRET, uHTS (AID 485273); conditions: at 20 µM, stronger effect = higher value
Sequence (P61088 whole entry, looked up): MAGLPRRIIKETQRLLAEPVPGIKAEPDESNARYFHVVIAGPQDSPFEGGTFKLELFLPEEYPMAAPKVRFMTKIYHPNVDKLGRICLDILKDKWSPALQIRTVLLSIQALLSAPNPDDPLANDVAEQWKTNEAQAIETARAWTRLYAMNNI

SMILES	inhibition
Cn1c(C(=O)NCCCN2CCN(c3cccc(Cl)c3)CC2)cc2c(=O)n(C)c3ccccc3c21	49.9% (active)
CCn1c(SCc2cc(=O)n3ccsc3n2)nc2ccccc21	3% (inactive)
O=C(CN1CCN(c2ccc(O)cc2)CC1)NC1CCCc2ccccc21 (centres undefined)	7.1% (inactive)
CC(C)(C)c1nnc(N/N=C/c2ccc(O)cc2)n(N)c1=O	-10.3% (inactive)
Cc1ccccc1CCNC(=O)C1CCC(=O)N(Cc2ccc(Cl)cc2)C1 (centres undefined)	1.4% (inactive)
CCN1C(=S)N[C@@H](CCc2ccccc2)[C@H](C(=O)OC)[C@H]1C	4.5% (inactive)
O=C(N/N=C/c1ccccc1O)/C(=C/c1ccccc1)CCO	4.1% (inactive)
CCNC(=O)CCc1nc(-c2ccc(C)cc2)no1	0.3% (inactive)
CCCC1C(=O)N2C(N(C)C)=Nc3ccc(C)cc3N2C1=O (centres undefined)	-21% (inactive)
OC(CNCC1CCCO1)Cn1c2ccc(Br)cc2c2cc(Br)ccc21 (centres undefined)	57.5% (active)
Cc1ccc(Nc2nc(N)nc(CN3CCN(Cc4ccccc4)CC3)n2)cc1Cl	8.9% (inactive)
c1ccc(CCC2=NCCn3cccc32)cc1	-3.6% (inactive)
CN(C(=O)CN(CCO)CC(=O)N(C)C(C)(C)Cc1ccccc1)C(C)(C)Cc1ccccc1	57.3% (active)
Cc1c(Cl)cnc(NC(=O)COC(=O)C2CCCC2)c1Cl	3.7% (inactive)
COc1ccc(C(=O)N(C)CC(O)c2ccccc2)cc1OC1CCN(C(C)=O)CC1 (centres undefined)	-0.4% (inactive)
CCCCOCCCNC(=O)c1ccccc1OCC	1.4% (inactive)
CCN(CC)CCN(C(=O)c1cccc([N+](=O)[O-])c1)c1nc2ccc(OC)cc2s1	-0.4% (inactive)
CCCCN1C(N)=NC[C@@H]1Cc1ccccc1	-6.3% (inactive)
CCn1cc(C(=O)NCC(=O)NC(C)(C)CO)c(=O)c2cc3c(cc21)OCO3	3.5% (inactive)
O=C(NC(=O)c1cc(OCC(F)(F)F)ccc1OCC(F)(F)F)Nc1ccccc1	2.9% (inactive)
COc1ccc(C(CNC(=O)c2ccc(NS(=O)(=O)c3ccc(F)c(C)c3)cc2)N(C)C)cc1 (centres undefined)	40.3% (inactive)
O=C(O)/C(=C/c1cccnc1)NC(=O)c1ccccc1	7.7% (inactive)
Cc1ccc(NC(=O)c2cc([N+](=O)[O-])ccc2Cl)c(O)c1	2.4% (inactive)

SMILES	inhibition
S=C(Cc1ccc(Cl)cc1)N1CCOCC1	4.3% (inactive)
CCC1(CC)Cc2ccccc2-c2nc(CCl)[nH]c(=O)c21	9% (inactive)
O=S(=O)(c1ccc(NC(=S)NN=C(C2CC2)C2CC2)cc1)N1CCOCC1	45.9% (active)
CCSCc1nc(N)nc(NCCc2ccccc2)n1	8.1% (inactive)
Cc1ccc2c(C)c(C(=O)N3CCC(N4CCC(C(=O)NC5CC5)CC4)CC3)oc2c1	-16.4% (inactive)
C#CCOCCOCCOCCNc1nc(N2CCN(C(=O)CCCCCCCCCCNC(=O)[C@H]([C@@H](C)CC)n3cc(CCCCN=C(N)N)nn3)CC2)nc(N2CCN(C(=O)CCCCCCCCCCNC(=O)[C@H](CO)n3cc(CCCSC)nn3)CC2)n1	121% (active)
COc1ccc(NC(=O)c2sc3nc(C)nc(N4CCN(c5ccccn5)CC4)c3c2C)c(OC)c1	5.6% (inactive)
S=c1nc2ccccc2c2nc(-c3cccnc3)[nH]n12	58.9% (active)
CN(C)CCN(C(=O)CN1C(=O)c2ccccc2C1=O)c1nc2cc3c(cc2s1)OCCO3	6.7% (inactive)
CN1CCC(CN)(N2CCN(c3ccccc3)CC2)CC1	57.8% (active)
COC(=O)Nc1ccc(S(=O)(=O)N(C)CC(F)(F)C(F)F)cc1	4.1% (inactive)
CCCCC(=O)Nc1ccc(C(=O)Nc2cc(C(F)(F)F)ccc2Cl)cc1	-15% (inactive)
C[C@@H](CN1CCC[C@H]1CN1C(N)=NC[C@@H]1Cc1ccccc1)N1C[C@@H](Cc2ccccc2)N(CCCC2CCCC2)C1=N	62.2% (active)
C#CCOCCOCCOCCNc1nc(N2CCN(C(=O)[C@H](Cc3ccc(O)cc3)n3cc(C(N)CC(C)C)nn3)CC2)nc(N2CCN(C(=O)[C@H](CCC(=O)O)n3cc(C(N)[C@H](C)CC)nn3)CC2)n1 (some centres undefined)	-7.8% (inactive)
CNc1nccc(-c2ccc(Cl)cc2)c1C#N	9.5% (inactive)
COc1ccccc1NC(=O)CSc1nnc(-c2ccoc2C)n1CCc1ccccc1	94.2% (active)
C#CCOCCOCCOCCNc1nc(N2CCN(C(=O)[C@H](CCCCN)n3cc([C@@H](N)C(C)CC)nn3)CC2)nc(N2CCN(C(=O)[C@H](Cc3ccc(O)cc3)n3cc([C@@H](N)C(C)CC)nn3)CC2)n1 (some centres undefined)	95.9% (active)
COc1cc(C(C(=O)NC2CCCC2)N(Cc2ccccc2)C(=O)c2snc(C(N)=O)c2N)ccc1O (centres undefined)	13.8% (inactive)
c1ccc(-c2ccc(OCCN3CCOCC3)cc2)cc1	7.7% (inactive)
c1ccc(-n2nnnc2-c2cccnc2)cc1	16.1% (inactive)
Cc1cccc(C(=O)OC(C)CN2CCN(C)CC2)c1 (centres undefined)	9.9% (inactive)
COc1cccc(-c2ccc(SCC(=O)N3CCN(c4ccccc4)CC3)nn2)c1	-10.5% (inactive)
COc1ccc(C(F)(F)F)cc1N/C=C\c1nnnn1-c1ccc(C)cc1	4.1% (inactive)

SMILES	inhibition
CN(C)[C@@H]1C(=O)C(C(N)=O)=C(O)[C@@]2(O)C(=O)C3=C(O)c4c(O)ccc(Cl)c4[C@@H](O)[C@H]3C[C@@H]12	6.5% (inactive)
COc1ccccc1-c1sc2ccccc2c1-c1ccc(C(C)=O)cc1	47.4% (active)
COc1ccc(C(CNC(=O)c2ccc(S(=O)(=O)Nc3ccccc3F)cc2)N(C)C)cc1 (centres undefined)	94.8% (active)
CC[C@@H](C)[C@@H]1CN([C@@H](C)CN2CCC[C@H]2CN2C(N)=NC[C@H]2C(C)C)C(=N)N1CCc1ccc(Cl)c(Cl)c1	50.1% (active)
Cn1c(=O)c2c(-c3cccc(Br)c3)c(C#N)c(N)nc2n(C)c1=O	-5.6% (inactive)
Cc1cc(C)nc(N2C(=O)CC(Cc3ccccc3)C2=O)n1 (centres undefined)	-12.4% (inactive)
CN(C)c1nc(-c2cccnc2)nc(-c2ccc(Cl)cc2)c1C#N	-0.5% (inactive)
C=CCn1c(=S)sc2c(=O)[nH]c(C)nc21	-13.8% (inactive)
O=C(CCCOc1ccccc1)NCc1ccco1	6.4% (inactive)
COc1ccccc1N1CCN(C(=O)c2cc(=O)c3cc(C)cc(C)c3o2)CC1	-5.8% (inactive)
CC(C)n1cnc2c(Nc3cccc(Cl)c3)nc(N(CCO)CCCO)nc21	64.8% (active)
CN(C)CCNC(=O)/C(=C/c1cccc([N+](=O)[O-])c1)NC(=O)c1ccccc1	11.7% (inactive)
O=C(Nc1ccc(F)cc1)C(=O)c1cn(CC(=O)N2CCOCC2)c2ccccc12	-4.6% (inactive)
Cc1cccc(Nc2nc(NCCO)nc(N3CCCC3)n2)c1	11.1% (inactive)
CCN(CC)C(=O)N(CC)Cc1ccccc1	6.4% (inactive)
Cc1cc(C)c(NC(=O)C[N+](C)(C)CC(O)COc2cccc3ccccc23)c(C)c1 (centres undefined)	45.4% (active)
COc1ccc(CNC(=O)C2CCN(S(=O)(=O)c3ccc(SC)cc3)CC2)cc1	6.2% (inactive)
CNC(=S)NNC(=O)c1ccc(N(C)C)cc1	-10.9% (inactive)
Cn1c(SCC(=O)c2ccccc2)ncc(C(=O)Nc2ccc(F)cc2)c1=O	36.4% (inactive)
CCN1CCCC1CNC(=O)c1cc2c(=O)n(C)c3ccccc3c2n1C (centres undefined)	30.3% (inactive)
COCCn1c(SCC(=O)Nc2ccccc2F)nc2c(c1=O)SCC2	-6.9% (inactive)
Cc1c(C(=O)N2CCCC2)c(S(=O)(=O)NCC(C)c2ccccc2)c(C)n1C (centres undefined)	-2.8% (inactive)
COc1c(O)cc2oc(-c3ccc(O)c(O)c3)cc(=O)c2c1O	-3.7% (inactive)

SMILES	inhibition
Cc1cccc(NC(=O)c2cccc(S(=O)(=O)N3CCCC3)c2)n1	2.6% (inactive)
CCn1c(SCC(=O)Nc2cc(C)c(Cl)cc2OC)nnc1-c1ccco1	4.1% (inactive)
C#CCOCCOCCOCCNc1nc(N2CCN(C(=O)Cn3cc(CCCCN)nn3)CC2)nc(N2CCN(C(=O)[C@H](CCCCN)n3cc(CCC(=O)O)nn3)CC2)n1	3.6% (inactive)
CCCCCn1c(=O)c(C(=O)OCC)c(Cl)c2ccccc21	5.7% (inactive)
C=CCNCCCCOc1ccccc1	9.8% (inactive)
O=C(c1ccc(F)cc1)N1CCC(C(=O)N2CCN(S(=O)(=O)c3ccccc3Br)CC2)CC1	13.6% (inactive)
O=C(CSc1ccc2nnc(-c3ccccc3)n2n1)N1CCCc2ccccc21	8.9% (inactive)
CCCC(=O)N(CCN1CCOCC1)c1nc2ccc(OCC)cc2s1	-2.6% (inactive)
COC(=O)CNC(=O)c1cc(-c2ccncc2)nc2ccccc12	-0.6% (inactive)
Cc1cc(C)cc(OCC(=O)NCc2cc(C)nc3ccccc23)c1	7.7% (inactive)
CN(C)c1ccnc2sc3c(=O)n(Cc4ccccc4)cnc3c12	48% (active)
CCCN1CCn2c3c(c4cc(Br)ccc42)CCCC31 (centres undefined)	-1.1% (inactive)
c1ccc(C2CNCc3c2ccc2ccccc32)cc1 (centres undefined)	21.7% (inactive)
CCN(CC)S(=O)(=O)c1ccc2[nH]c(=O)cc(C(=O)N(C)C3CCS(=O)(=O)C3)c2c1 (centres undefined)	-6.2% (inactive)
CCN(CC(=O)Nc1cc(Cl)ccc1C)C(=O)CSCc1ccc(C)cc1	0.3% (inactive)
C#CCOCCOCCOCCNc1nc(N2CCN(C(=O)[C@H](CCCN=C(N)N)n3cc(C(N)[C@@H](C)CC)nn3)CC2)nc(N2CCN(C(=O)[C@H](CO)n3cc([C@@H](N)C(C)C)nn3)CC2)n1 (some centres undefined)	33.1% (inactive)
CC(=O)Nc1ccc(NC(=O)c2sc3nc4c(c(-c5ccc(C)cc5)c3c2N)CCC4)cc1	54% (active)
O=C(CCl)NNc1nc(-c2ccccc2)c2cc(Cl)ccc2n1	-10.6% (inactive)
COc1cccc(CNS(=O)(=O)c2cc3c(cc2C)n(C)c(=O)c(=O)n3C)c1	20% (inactive)
Cc1cccc2c(=O)n3c(nc12)CCCCC3	6.4% (inactive)
